# Data published in ChEMBL document CHEMBL1961873, “Compounds: GSK PKIS; Assays: Nanosyn kinase panel” (2012).
# What was measured:
# [1] = target: T1, Ephrin type-B receptor 3 (Homo sapiens) (UniProt P54753); conditions: at 0.1 µM
# T1 sequence (whole entry): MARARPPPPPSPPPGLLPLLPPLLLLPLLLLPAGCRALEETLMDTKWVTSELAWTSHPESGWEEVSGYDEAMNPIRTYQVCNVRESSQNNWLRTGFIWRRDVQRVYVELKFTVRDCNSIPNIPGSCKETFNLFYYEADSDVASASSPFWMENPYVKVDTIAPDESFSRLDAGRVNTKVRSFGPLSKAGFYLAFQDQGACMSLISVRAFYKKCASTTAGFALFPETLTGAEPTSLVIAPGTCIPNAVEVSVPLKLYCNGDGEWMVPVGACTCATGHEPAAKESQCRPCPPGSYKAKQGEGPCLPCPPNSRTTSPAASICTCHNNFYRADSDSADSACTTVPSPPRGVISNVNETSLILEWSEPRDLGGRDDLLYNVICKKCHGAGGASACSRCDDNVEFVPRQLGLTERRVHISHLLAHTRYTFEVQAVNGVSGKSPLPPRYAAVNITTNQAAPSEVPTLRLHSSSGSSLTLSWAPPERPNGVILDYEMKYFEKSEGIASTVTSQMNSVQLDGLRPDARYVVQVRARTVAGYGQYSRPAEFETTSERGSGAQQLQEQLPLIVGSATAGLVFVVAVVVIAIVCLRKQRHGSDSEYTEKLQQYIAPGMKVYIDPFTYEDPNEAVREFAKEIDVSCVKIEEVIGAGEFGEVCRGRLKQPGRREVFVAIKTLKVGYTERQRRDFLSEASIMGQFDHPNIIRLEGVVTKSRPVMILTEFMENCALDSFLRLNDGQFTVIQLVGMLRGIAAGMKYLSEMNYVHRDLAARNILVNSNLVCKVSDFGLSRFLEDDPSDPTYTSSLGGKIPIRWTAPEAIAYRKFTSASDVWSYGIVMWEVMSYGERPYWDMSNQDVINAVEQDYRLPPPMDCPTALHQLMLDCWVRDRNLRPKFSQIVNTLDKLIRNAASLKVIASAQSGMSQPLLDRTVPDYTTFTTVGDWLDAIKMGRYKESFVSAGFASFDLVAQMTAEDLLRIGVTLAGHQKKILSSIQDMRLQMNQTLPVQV
# [2] = target: T1, Ephrin type-B receptor 3 (Homo sapiens); conditions: at 1 µM
# [3] = target: T2, Ephrin type-B receptor 4 (Homo sapiens) (UniProt P54760); conditions: at 0.1 µM
# T2 sequence (whole entry): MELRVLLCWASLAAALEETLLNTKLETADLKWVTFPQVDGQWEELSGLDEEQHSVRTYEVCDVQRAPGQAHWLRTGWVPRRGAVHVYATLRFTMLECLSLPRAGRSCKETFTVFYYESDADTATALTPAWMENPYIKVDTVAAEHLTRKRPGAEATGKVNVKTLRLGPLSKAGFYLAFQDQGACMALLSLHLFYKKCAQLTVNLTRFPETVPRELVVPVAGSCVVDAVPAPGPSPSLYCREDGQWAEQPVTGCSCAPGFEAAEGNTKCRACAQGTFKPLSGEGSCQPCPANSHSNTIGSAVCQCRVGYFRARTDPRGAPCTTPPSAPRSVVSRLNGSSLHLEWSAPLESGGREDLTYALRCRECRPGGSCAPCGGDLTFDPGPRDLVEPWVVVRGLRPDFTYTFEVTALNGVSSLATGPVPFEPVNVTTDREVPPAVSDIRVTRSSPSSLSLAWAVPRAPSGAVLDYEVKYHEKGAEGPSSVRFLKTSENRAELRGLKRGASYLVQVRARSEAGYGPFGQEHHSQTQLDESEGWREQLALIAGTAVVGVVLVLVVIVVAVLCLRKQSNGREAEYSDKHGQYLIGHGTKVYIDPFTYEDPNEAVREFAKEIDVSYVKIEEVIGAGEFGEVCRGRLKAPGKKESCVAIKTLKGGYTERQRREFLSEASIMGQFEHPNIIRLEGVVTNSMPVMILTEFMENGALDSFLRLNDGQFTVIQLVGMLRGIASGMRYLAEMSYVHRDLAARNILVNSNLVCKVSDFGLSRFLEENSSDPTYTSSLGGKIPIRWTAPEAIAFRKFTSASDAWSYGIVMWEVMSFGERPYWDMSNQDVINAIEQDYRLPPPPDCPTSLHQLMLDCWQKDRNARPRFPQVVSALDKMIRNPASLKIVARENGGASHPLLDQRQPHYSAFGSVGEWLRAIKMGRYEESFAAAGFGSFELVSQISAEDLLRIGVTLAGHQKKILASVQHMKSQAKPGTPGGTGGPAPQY
# [4] = target: T2, Ephrin type-B receptor 4 (Homo sapiens); conditions: at 1 µM
# [5] = target: Receptor tyrosine-protein kinase erbB-2 (Homo sapiens) (UniProt P04626); conditions: at 0.1 µM
# Sequence of Receptor tyrosine-protein kinase erbB-2 (Homo sapiens) (P04626 whole entry): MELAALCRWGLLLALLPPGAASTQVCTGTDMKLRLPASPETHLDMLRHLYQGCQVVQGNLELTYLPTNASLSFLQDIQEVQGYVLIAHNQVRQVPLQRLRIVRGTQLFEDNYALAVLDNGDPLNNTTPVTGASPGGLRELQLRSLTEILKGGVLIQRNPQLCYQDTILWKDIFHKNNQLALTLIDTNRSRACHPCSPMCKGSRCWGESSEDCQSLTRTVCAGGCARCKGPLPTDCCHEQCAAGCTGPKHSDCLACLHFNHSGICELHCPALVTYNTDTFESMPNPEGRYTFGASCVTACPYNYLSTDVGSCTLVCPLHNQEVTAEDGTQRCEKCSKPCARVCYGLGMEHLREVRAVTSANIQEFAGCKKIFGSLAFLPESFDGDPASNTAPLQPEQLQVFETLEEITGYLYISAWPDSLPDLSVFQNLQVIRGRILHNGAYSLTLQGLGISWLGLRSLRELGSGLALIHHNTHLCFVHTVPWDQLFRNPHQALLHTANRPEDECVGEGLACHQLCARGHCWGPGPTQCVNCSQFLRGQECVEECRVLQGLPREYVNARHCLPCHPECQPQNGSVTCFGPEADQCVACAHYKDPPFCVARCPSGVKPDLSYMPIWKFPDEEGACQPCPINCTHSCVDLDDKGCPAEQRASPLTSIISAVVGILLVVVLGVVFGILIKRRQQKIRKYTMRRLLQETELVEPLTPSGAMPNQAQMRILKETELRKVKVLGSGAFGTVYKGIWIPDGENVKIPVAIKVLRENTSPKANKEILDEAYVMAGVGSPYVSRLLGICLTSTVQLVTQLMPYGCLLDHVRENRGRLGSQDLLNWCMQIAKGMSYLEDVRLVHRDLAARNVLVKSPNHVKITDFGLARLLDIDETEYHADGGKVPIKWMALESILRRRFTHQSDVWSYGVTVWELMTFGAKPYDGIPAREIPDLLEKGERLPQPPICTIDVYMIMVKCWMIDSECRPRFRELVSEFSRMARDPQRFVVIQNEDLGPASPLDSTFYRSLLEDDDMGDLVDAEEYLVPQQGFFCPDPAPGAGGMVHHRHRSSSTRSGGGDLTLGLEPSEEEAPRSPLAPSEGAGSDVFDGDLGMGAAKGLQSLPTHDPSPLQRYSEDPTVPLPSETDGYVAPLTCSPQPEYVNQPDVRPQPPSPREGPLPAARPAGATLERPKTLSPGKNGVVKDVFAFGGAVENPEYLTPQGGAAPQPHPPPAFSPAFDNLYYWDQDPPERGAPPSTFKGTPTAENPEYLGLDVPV
# [6] = target: Receptor tyrosine-protein kinase erbB-2 (Homo sapiens) (UniProt P04626); conditions: at 1 µM
# [7] = target: Receptor tyrosine-protein kinase erbB-4 (Homo sapiens) (UniProt Q15303); conditions: at 0.1 µM
# Sequence of Receptor tyrosine-protein kinase erbB-4 (Homo sapiens) (Q15303 whole entry): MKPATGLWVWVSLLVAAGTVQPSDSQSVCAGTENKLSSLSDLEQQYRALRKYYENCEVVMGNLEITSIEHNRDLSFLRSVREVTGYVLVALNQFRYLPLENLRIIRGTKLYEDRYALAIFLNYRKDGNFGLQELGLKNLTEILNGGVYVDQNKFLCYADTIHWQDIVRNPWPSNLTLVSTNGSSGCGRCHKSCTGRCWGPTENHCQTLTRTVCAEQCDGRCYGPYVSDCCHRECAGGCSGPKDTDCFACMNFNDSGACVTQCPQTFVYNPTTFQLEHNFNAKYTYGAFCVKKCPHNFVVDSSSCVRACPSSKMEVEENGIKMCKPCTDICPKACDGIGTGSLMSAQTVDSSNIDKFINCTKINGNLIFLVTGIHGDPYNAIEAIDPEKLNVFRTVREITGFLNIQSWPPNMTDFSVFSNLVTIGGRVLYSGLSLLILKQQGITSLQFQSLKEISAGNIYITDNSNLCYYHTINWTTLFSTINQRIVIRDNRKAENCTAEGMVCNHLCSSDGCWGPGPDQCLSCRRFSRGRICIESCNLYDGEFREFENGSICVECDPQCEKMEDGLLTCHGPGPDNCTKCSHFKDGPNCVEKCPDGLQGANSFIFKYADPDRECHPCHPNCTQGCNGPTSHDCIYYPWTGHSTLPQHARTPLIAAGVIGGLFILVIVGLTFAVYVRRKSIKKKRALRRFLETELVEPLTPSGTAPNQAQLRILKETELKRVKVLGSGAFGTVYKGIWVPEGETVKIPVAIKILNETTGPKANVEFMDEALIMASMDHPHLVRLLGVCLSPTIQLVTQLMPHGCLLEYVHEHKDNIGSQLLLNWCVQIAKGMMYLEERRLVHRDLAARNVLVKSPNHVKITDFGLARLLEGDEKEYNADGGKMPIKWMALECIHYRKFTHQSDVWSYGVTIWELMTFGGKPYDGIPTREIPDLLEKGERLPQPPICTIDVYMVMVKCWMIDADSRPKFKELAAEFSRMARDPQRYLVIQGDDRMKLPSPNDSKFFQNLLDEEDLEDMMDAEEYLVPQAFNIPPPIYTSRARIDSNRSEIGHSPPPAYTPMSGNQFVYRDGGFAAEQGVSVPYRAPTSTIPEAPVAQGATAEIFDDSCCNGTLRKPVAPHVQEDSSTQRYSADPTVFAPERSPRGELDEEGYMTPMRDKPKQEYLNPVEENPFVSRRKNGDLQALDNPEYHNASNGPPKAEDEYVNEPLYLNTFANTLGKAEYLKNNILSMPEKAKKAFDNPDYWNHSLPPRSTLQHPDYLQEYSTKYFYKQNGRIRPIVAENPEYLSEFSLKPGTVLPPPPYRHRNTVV
# [8] = target: Receptor tyrosine-protein kinase erbB-4 (Homo sapiens) (UniProt Q15303); conditions: at 1 µM
# [9] = target: Tyrosine-protein kinase Fer (Homo sapiens) (UniProt P16591); conditions: at 0.1 µM
# [10] = target: Tyrosine-protein kinase Fer (Homo sapiens) (UniProt P16591); conditions: at 1 µM
# [11] = target: Tyrosine-protein kinase Fes/Fps (Homo sapiens) (UniProt P07332); conditions: at 0.1 µM
# Sequence of Tyrosine-protein kinase Fes/Fps (Homo sapiens) (P07332 whole entry): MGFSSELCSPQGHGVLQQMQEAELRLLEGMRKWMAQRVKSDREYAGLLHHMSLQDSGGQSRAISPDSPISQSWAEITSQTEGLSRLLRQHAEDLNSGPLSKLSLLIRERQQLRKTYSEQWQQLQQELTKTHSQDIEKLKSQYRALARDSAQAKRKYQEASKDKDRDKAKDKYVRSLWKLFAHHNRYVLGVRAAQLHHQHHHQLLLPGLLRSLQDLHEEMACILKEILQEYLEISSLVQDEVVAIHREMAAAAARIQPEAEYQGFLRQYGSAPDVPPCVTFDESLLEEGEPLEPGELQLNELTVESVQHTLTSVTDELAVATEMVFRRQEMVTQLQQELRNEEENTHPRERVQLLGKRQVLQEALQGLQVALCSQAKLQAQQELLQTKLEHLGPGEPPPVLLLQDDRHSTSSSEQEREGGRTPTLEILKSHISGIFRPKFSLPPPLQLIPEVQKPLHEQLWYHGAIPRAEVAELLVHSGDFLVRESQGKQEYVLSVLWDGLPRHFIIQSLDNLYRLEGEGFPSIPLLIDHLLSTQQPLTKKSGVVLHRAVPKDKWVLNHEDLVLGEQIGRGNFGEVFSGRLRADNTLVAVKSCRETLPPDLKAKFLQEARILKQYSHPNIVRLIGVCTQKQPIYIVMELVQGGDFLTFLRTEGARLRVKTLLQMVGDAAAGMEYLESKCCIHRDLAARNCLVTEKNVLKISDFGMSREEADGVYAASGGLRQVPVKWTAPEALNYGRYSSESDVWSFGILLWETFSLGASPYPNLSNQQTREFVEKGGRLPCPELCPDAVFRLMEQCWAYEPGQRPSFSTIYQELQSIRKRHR
# [12] = target: Tyrosine-protein kinase Fes/Fps (Homo sapiens) (UniProt P07332); conditions: at 1 µM
# [13] = target: Fibroblast growth factor receptor 1 (Homo sapiens) (UniProt P11362); conditions: at 0.1 µM
# [14] = target: Fibroblast growth factor receptor 1 (Homo sapiens) (UniProt P11362); conditions: at 1 µM
# [15] = target: Fibroblast growth factor receptor 2 (Homo sapiens) (UniProt P21802); conditions: at 0.1 µM
# Sequence of Fibroblast growth factor receptor 2 (Homo sapiens) (P21802 22-821 limits assumed): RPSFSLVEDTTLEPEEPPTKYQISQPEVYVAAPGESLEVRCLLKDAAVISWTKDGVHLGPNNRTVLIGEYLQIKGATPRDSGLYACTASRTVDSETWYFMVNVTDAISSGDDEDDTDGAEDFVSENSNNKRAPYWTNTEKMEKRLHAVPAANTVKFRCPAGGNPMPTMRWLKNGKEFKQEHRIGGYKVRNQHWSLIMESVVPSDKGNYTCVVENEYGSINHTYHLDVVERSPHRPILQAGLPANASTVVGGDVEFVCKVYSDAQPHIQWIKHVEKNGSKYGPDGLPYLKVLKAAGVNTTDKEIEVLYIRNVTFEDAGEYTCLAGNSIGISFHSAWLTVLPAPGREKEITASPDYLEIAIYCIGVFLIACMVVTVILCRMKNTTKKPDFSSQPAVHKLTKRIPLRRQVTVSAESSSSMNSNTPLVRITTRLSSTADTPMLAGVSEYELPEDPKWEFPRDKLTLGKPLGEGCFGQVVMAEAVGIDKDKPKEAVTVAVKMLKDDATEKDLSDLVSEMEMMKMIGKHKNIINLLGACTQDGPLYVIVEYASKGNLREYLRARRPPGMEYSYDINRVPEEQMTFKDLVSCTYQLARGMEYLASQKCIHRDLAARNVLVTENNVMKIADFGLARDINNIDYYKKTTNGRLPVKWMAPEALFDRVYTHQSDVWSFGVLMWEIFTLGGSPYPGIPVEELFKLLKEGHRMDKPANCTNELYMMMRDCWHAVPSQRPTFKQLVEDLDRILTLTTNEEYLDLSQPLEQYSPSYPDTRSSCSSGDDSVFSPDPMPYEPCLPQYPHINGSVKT
# [16] = target: Fibroblast growth factor receptor 2 (Homo sapiens) (UniProt P21802); conditions: at 1 µM
# [17] = target: Fibroblast growth factor receptor 3 (Homo sapiens) (UniProt P22607); conditions: at 0.1 µM
# [18] = target: Fibroblast growth factor receptor 3 (Homo sapiens) (UniProt P22607); conditions: at 1 µM
# [19] = target: Fibroblast growth factor receptor 4 (Homo sapiens) (UniProt P22455); conditions: at 0.1 µM;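 also: values are mean percent inhibition of FGFR4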
# Sequence of Fibroblast growth factor receptor 4 (Homo sapiens) (P22455 22-802 limits assumed): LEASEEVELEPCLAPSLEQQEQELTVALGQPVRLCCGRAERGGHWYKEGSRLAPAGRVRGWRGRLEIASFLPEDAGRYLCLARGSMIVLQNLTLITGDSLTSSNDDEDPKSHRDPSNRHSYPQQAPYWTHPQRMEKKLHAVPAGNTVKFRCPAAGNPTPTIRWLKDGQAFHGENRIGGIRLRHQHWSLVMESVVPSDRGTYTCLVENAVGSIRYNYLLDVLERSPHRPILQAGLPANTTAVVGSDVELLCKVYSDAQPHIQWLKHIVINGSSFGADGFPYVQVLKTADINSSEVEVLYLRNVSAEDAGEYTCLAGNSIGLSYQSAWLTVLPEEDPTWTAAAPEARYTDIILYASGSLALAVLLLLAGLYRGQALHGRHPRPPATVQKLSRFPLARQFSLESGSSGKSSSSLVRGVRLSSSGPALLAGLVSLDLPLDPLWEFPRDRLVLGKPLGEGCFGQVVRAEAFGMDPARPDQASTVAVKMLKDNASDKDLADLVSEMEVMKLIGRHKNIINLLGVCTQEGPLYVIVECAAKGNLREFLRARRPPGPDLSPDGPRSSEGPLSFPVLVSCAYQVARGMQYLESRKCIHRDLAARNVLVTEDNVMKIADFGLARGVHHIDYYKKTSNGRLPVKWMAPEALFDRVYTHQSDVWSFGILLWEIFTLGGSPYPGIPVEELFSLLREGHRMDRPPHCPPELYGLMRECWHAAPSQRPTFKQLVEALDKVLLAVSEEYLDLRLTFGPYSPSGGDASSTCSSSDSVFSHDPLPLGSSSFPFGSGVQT
# [20] = target: T3, Ephrin type-B receptor 2 (Homo sapiens) (UniProt P29323); conditions: at 1 µM
# T3 sequence (whole entry): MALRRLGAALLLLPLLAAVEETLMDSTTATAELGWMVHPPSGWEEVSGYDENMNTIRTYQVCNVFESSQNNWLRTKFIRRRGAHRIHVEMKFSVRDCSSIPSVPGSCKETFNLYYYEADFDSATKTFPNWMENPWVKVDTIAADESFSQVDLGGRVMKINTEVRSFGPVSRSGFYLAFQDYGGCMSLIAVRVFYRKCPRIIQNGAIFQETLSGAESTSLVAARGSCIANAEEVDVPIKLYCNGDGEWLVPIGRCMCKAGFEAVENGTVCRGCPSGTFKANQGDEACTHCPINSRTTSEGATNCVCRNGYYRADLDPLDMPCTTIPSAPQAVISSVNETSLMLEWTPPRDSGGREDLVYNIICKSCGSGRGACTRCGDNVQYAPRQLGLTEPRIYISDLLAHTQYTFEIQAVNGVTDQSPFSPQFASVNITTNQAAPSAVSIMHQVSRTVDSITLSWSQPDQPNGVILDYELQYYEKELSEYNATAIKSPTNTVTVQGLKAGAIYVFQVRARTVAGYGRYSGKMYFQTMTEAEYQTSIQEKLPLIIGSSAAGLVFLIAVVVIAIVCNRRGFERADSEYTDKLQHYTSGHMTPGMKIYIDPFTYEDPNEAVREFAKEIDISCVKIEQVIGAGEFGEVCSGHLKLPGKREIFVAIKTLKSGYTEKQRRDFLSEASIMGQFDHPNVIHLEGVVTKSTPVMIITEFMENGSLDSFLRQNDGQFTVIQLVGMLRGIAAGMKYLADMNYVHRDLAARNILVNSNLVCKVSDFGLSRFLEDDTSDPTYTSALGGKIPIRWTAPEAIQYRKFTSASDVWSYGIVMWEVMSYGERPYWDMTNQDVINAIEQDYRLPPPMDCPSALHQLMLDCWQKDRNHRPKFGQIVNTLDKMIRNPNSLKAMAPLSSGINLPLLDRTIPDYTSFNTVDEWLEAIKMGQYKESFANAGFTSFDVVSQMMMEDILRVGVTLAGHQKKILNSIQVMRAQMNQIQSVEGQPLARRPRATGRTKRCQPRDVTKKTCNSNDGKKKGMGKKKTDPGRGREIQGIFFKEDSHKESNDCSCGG
Compound,inhibition [1],inhibition [2],inhibition [3],inhibition [4],inhibition [5],inhibition [6],inhibition [7],inhibition [8],inhibition [9],inhibition [10],inhibition [11],inhibition [12],inhibition [13],inhibition [14],inhibition [15],inhibition [16],inhibition [17],inhibition [18],inhibition [19],inhibition [20]
CS(=O)(=O)Nc1cccc(-c2ccc3c(NC(=O)C4CC4)n[nH]c3c2)c1,4.48%,-3.94%,0.62%,0.5%,0.54%,-4.31%,6.04%,8.34%,-0.81%,0.02%,0.9%,1.23%,-6.27%,0.55%,-3.44%,5.34%,1.56%,2.41%,-5.5%,–
Cc1ccc(O)cc1Nc1ccnc2ccc(S(C)(=O)=O)cc12,96.9%,97.3%,91.6%,95.6%,4.44%,5.88%,20.2%,52.2%,4.91%,18.5%,8.11%,39.4%,7.68%,8.34%,5.74%,14.5%,6.01%,11%,-0.45%,86.3%
O=C(Nc1ccc(Oc2ccc3[nH]c(NC(=O)c4ccco4)nc3c2)cc1)Nc1cc(C(F)(F)F)ccc1F,2.25%,24.2%,8.82%,63.8%,-0.1%,-0.1%,-1.74%,-5.16%,3.08%,5.37%,0.02%,0.11%,-3.4%,9.84%,-3.04%,33.2%,-0.92%,7.51%,-1.82%,78.3%
